Measured values reported in PubChem BioAssay (NCATS).
Records with an inconclusive call do not appear. Entries that show only a call come without a potency. Calls of active or inactive are those of the source. Unless noted, the call rests on the fitted dose curve; in most records, active means well fitted curve in the direction sought with a large enough effect; inconclusive means small, poorly fitted or top-dose-only effect, or another doubt; inactive means no such curve, though single readings can be large; an effect the other way counts as inactive or inconclusive.

How the values were obtained:
[1] = qHTS for Inhibitors of the Functional Ribonucleoprotein Complex (vRNP) of Lymphocytic Choriomeningitis Arenaviruses (LCMV): Viability assay - alamar blue signal for LCMV Primary Screen (AID 1347085; calls by dose curve; tested in HEK293 reporter line; further: nearly all actives have a fitted effect of over 80% in size); conditions: alamar blue viability counter-screen, LCMV vRNP screen cells; series mostly up to 57.5 µM
[2] = biological target: Nucleoprotein (Lymphocytic choriomeningitis virus (strain Armstrong)) (UniProt P09992); experiment: qHTS for Inhibitors of the Functional Ribonucleoprotein Complex (vRNP) of Lymphocytic Choriomeningitis Arenaviruses (LCMV): LCMV Primary Screen - GLuc reporter signal (AID 1347086; calls by dose curve; further: nearly all actives have a fitted effect of over 70% in size); conditions: LCMV minigenome vRNP cell assay, Gaussia luciferase reporter; series mostly up to 57.5 µM
Sequence of Nucleoprotein (Lymphocytic choriomeningitis virus (strain Armstrong)) (P09992 whole entry, looked up): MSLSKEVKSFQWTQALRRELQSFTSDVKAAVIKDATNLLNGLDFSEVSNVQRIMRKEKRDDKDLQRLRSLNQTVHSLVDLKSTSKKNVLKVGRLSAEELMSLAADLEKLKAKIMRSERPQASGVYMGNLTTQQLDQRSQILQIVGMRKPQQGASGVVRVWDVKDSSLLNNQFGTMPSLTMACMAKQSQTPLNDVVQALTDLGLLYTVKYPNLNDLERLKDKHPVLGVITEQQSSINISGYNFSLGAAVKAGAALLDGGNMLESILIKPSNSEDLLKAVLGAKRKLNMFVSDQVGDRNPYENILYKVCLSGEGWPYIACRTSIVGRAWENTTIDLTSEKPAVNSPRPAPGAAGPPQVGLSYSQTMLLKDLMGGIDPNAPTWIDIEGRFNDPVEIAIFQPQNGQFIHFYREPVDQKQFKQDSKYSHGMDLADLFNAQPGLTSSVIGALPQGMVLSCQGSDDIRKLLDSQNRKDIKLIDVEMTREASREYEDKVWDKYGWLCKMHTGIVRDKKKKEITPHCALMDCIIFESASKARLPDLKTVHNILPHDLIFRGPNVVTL

[3] = qHTS of pediatric cancer cell lines to identify multiple opportunities for drug repurposing: Primary screen for TC32 cells (AID 1347089); conditions: TC32 Ewing sarcoma viability, CellTiter-Glo luminescence, 48 h; series mostly up to 45.8 µM; further: nearly all actives have a fitted effect of over 60% in size
Summary of the method: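 In the primary qHTS, MIPE compounds were tested at 11 concentrations (0.78 nM to 46 µM) and NPC compounds at 8 (0.59 nM to 46 µM) on TC32 cells for 48 h. CellTiter-Glo luminescence gave viability.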

[4] = qHTS of pediatric cancer cell lines to identify multiple opportunities for drug repurposing: Primary screen for DAOY cells (AID 1347090); conditions: DAOY medulloblastoma viability, CellTiter-Glo luminescence, 48 h; series mostly up to 46 µM; further: nearly all actives have a fitted effect of over 55% in size
Summary of the method: (§1)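 Eight- or eleven-point concentration series, 48 h treatment at 37 degrees C in growth media; readout CellTiter-Glo luminescence. Potency and efficacy were taken from the concentration-response curves.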

[5] = qHTS of pediatric cancer cell lines to identify multiple opportunities for drug repurposing: Primary screen for SJ-GBM2 cells (AID 1347091); conditions: SJ-GBM2 viability, CellTiter-Glo luminescence, 48 h; series mostly up to 46 µM
Summary of the method: as §1

[6] = qHTS of pediatric cancer cell lines to identify multiple opportunities for drug repurposing: Primary screen for A673 cells (AID 1347092); conditions: A673 Ewing sarcoma viability, CellTiter-Glo ATP luminescence, 48 h; series mostly up to 46 µM; further: nearly all actives have a fitted effect of over 45% in size
Summary of the method: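 48 h compound exposure, A673, 500-1,000 cells/well, 37 degrees C/5% CO2. MIPE: 11-point, 0.78 nM-46 µM; NPC: 8-point, 0.59 nM-46 µM (final). Readout CellTiter-Glo luminescence after 15 min RT.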

[7] = qHTS of pediatric cancer cell lines to identify multiple opportunities for drug repurposing: Primary screen for SK-N-MC cells (AID 1347093); conditions: SK-N-MC viability, CellTiter-Glo luminescence, 48 h; series mostly up to 46 µM
Summary of the method: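 Metabolically active cells were quantified by ATP-dependent luminescence (CellTiter-Glo, 15 min at room temperature) following 48 h treatment. Cells had been plated at 500-1,000 per well and settled for 5 h beforehand.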

[8] = qHTS of pediatric cancer cell lines to identify multiple opportunities for drug repurposing: Primary screen for NB-EBc1 cells (AID 1347095); conditions: NB-EBc1 neuroblastoma viability, CellTiter-Glo luminescence, 48 h; series mostly up to 46 µM
Summary of the method: (§2)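 Phenotypic viability qHTS, 48 h compound exposure, CellTiter-Glo luminescence read-out; multi-concentration dosing so that potency and efficacy derive directly from the primary screen's curves.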

[9] = qHTS of pediatric cancer cell lines to identify multiple opportunities for drug repurposing: Primary screen for BT-37 cells (AID 1347094); conditions: BT-37 viability, CellTiter-Glo luminescence, 48 h; series mostly up to 57.3 µM
Summary of the method: as §2
Potency means the concentration at half of the fitted maximal effect.

## CS(=O)(=O)c1ccc(C(=O)Nc2ccc(Cl)c(-c3ccccn3)c2)c(Cl)c1
[1]
  Potency: inactive
[2]
  Potency: inactive

## CC(C)(N)C(=O)N[C@H](COCc1ccccc1)C(=O)N1CCC2(CC1)CN(S(C)(=O)=O)c1ccccc12
[1]
  Potency: inactive
[2]
  Potency: inactive

## O=C(Nc1ccc(F)c(C(F)(F)F)c1)Nc1nnc(-c2ccncc2)s1
[1]
  Potency: 13.7 µM (active)

## CCc1cc(-c2n[nH]c(C)c2-c2ccc3c(c2)OCCO3)c(O)cc1O
[1]
  Potency: 6.85 µM (active)

## COCC(=O)NCC=Cc1ccc2ncnc(Nc3ccc(Oc4ccc(C)nc4)c(C)c3)c2c1
[1]
  Potency: inactive

## COc1cc2c(cc1OC)CN(CCc1ccc(NC(=O)c3cccc4c(=O)c5cccc(OC)c5[nH]c34)cc1)CC2
[1]
  Potency: inactive
[2]
  Potency: inactive

## Cc1ccc(F)c(NC(=O)Nc2ccc(-c3cccc4[nH]nc(N)c34)cc2)c1
[1]
  Potency: inactive
[2]
  Potency: inactive

## COc1ccc(C(=O)c2c(C)n(CCN3CCOCC3)c3cc(I)ccc23)cc1
[1]
  Potency: inactive
[2]
  Potency: inactive
[3]
  Potency: inactive
[4]
  Potency: 18.7 µM (active)
[5]
  Potency: 18.7 µM (active)
[6]
  Potency: 14.8 µM (active)
[7]
  Potency: 1480 nM (active)
[8]
  Potency: 20.9 µM (active)

## Cc1ccnc(NS(=O)(=O)c2ccc(NC(=O)Nc3ccc(S(=O)(=O)Nc4nccc(C)n4)cc3)cc2)n1
[1]
  Potency: 0.685 µM (active)

## NC(=O)c1c(OCc2c(F)cc(Br)cc2F)nsc1NC(=O)NCCCCN1CCCC1
[1]
  Potency: inactive
[2]
  Potency: inactive

## CO[C@H]1CCC(O[C@H]2C[C@H]([C@]3(C)CC[C@]4(C[C@H](O)[C@@H](C)[C@@H]([C@@H](C)C=C(C)C(=O)[C@H](C)C[C@H](C)C(=O)O)O4)O3)O[C@]3(O[C@@H]([C@H]4O[C@@](O)(CO)[C@H](C)C[C@H]4C)C[C@H]3C)[C@H]2C)O[C@H]1C (some centres not stated)
[1]
  Potency: inactive
[2]
  Potency: inactive
[3]
  Potency: 18.6 µM (active)
[4]
  Potency: 4.69 µM (active)
[5]
  Potency: 2.09 µM (active)
[6]
  Potency: 1.48 µM (active)
[7]
  Potency: 187 nM (active)
[9]
  Potency: 344 nM (active)
[8]
  Potency: 0.209 µM (active)

## CC(C)(C)c1cc(NC(=O)Nc2ccc(-c3cn4c(n3)sc3cc(OCCN5CCOCC5)ccc34)cc2)no1
[1]
  Potency: inactive
[2]
  Potency: inactive

## CC(C)Oc1cc(Nc2nc(N[C@@H](C)c3ccc(F)cn3)ncc2Cl)[nH]n1
[1]
  Potency: inactive
[2]
  Potency: inactive

## COc1cc2c(Oc3ccc4[nH]c(C)cc4c3F)ncnc2cc1OCCCN1CCCC1
[1]
  Potency: inactive
[2]
  Potency: inactive

## CN1C(=O)c2ccccc2C1=O
[1]
  Potency: inactive
[2]
  Potency: inactive

## N#Cc1ccc(NC(=O)Nc2ccccc2Br)c2n[nH]nc12
[1]
  Potency: inactive
[2]
  Potency: inactive

## O=C(N[C@H]1CN2CCC1CC2)c1ccc(Cl)cc1
[1]
  Potency: inactive
[2]
  Potency: inactive
[3]
  Potency: inactive
[4]
  Potency: 18.7 µM (active)
[5]
  Potency: inactive
[6]
  Potency: 5.9 µM (active)
[7]
  Potency: 1660 nM (active)
[8]
  Potency: inactive

## COc1ccc2c(c1)[C@]13CCCCC1C(C2)N(C)CC3 (some centres not stated)
[1]
  Potency: inactive
[2]
  Potency: inactive
[3]
  Potency: inactive
[4]
  Potency: inactive
[5]
  Potency: inactive
[6]
  Potency: inactive
[9]
  Potency: inactive
[8]
  Potency: inactive

## O=C(O)c1ccc(O)c2ncc(N3CCOCC3)cc12
[1]
  Potency: 48.5 µM (active)

## COc1cc2ncnc(Nc3ccc(F)c(Cl)c3)c2cc1NC(=O)C=CCN1CCCCC1
[1]
  Potency: inactive
[2]
  Potency: inactive

## CC(C)(C)c1[nH]cnc1C=c1[nH]c(=O)c(=Cc2ccccc2)[nH]c1=O
[1]
  Potency: 0.0079 µM (active)
[2]
  Potency: 31.4 nM (active)

## O=C(c1cc(Cc2n[nH]c(=O)c3ccccc23)ccc1F)N1CCN(C(=O)C2CC2)CC1
[1]
  Potency: inactive
[2]
  Potency: inactive

## CCOc1cc(C=C2C(=O)N(c3ccccc3)N=C2C)cc(Cl)c1OCC(=O)OC
[1]
  Potency: 7.69 µM (active)

## O=C(Nc1cc(C(F)(F)F)cc(C(F)(F)F)c1)c1cc(Cl)ccc1O
[1]
  Potency: 2.43 µM (active)

## CCN(CC)c1ccc(C(=C2C=CC(=[N+](CC)CC)C=C2)c2cc(S(=O)(=O)O)ccc2S(=O)(=O)[O-])cc1
[2]
  Potency: inactive

## O=c1[nH]c2ccccc2n1C1CCN(Cc2ccc(-c3[nH]c4cc5ncnc5cc4nc3-c3ccccc3)cc2)CC1
[1]
  Potency: inactive
[2]
  Potency: inactive
[3]
  Potency: inactive
[4]
  Potency: inactive
[5]
  Potency: 3.32 µM (active)
[7]
  Potency: 833 nM (active)
[8]
  Potency: 20.9 µM (active)

## Nc1ccc([N+](=O)[O-])cc1
[3]
  Potency: inactive
[4]
  Potency: inactive
[6]
  Potency: inactive
[8]
  Potency: inactive

## C=CCON=C(C[C@H]1O[C@@H]2O[C@]3(C)CC[C@@H]4[C@H](C)CC[C@@H]([C@H]1C)[C@@]24OO3)[C@H]1O[C@@H]2O[C@]3(C)CC[C@H]4[C@H](C)CC[C@@H]([C@@H]1C)[C@@]24OO3
[5]
  Potency: 0.372 µM (active)
[7]
  Potency: 332 nM (active)
[9]
  Potency: 432 nM (active)
[8]
  Potency: 0.372 µM (active)
